In the supplement of paper PMC10338343:
± gives the standard deviation.

test system: MILI (PIWIL2) piRISC loaded with piRNA #1 (26 nt); experiment: pre-steady-state target cleavage rate (min^-1); guide: piRNA #1 5'p-UGAGGUAGUAGGUUGUAUAGUAUCCA; MIWI and MILI are mouse PIWI proteins and EfPiwi is from a freshwater sponge; tags in brackets are library labels; higher = faster piRNA-guided slicing of the target; conditions: auxiliary factor: 500 nM mouse GTSF1
Method in brief: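 Reactions were run for 0–8 or 0–960 min at 33 °C in HEPES–potassium acetate buffer, combining 1 nM active affinity-purified piRISC with one synthetic guide, […] transcribed, DNA-blocked target RNA library and, in some cases, 500 nM GTSF1 partner protein. Sequencing of uncleaved targets followed, with normalisation to depth and to weakly complementary targets. Three trials were pooled, k3 was capped at 0.0001 min^-1, and the pre-steady-state cleavage rate was taken from a burst-and-steady-state fit.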
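Note: 1 nM active piRISC with 0.1 nM target library at 33 °C single turnover.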

Row | Sequence | pre-steady-state target cleavage rate
1 | GGAGACCUAACUAUACAACCUACUCACCUCA | 0.147 ± 0.032
2 | GGAGACCAUACUAUAGAAGCUACUACCUCA | 0.0882 ± 0.013
3 | GGAGACCAUACAAUACAACGUACUACCUCA | 0.0186 ± 0.0044
4 | GGAGACCUAUGAAUACAACCUACUAGCUCA | 0.00444 ± 0.0022
5 | GGAGACCUAUCUUUAGAACCUACUACCUCA | 0.0437 ± 0.0095
6 | GGAGACGAUACUAAACAACCUACUAGCUCA | 0.111 ± 0.019
7 | GGAGACCUAACUAUAGAACCUACUACGUCA | 0.0322 ± 0.01
8 | GGAGAGGAUACUAUACUUGCUACUACCUCA | 0.0407 ± 0.0049
9 | GGAGACCUAUGAAUACAACCUGCUACCUCA | 0.00274 ± 0.0027
10 | GGAGACCUUACUAUACAACGUAGUACCUCA | 0.015 ± 0.0045
11 | GGAGACCUUACUAUACAACCUAGAUCCUCA | 0.00967 ± 0.0031
12 | GGAGACCUAUGAUUACAAGCUACUACGUCA | 0.00819 ± 0.0037
13 | GGAGACCUAUGAUAUGAACGUUCUACCUCA | < 0.0001
14 | GGAGACCUAUGAUAUGUUCCUACUACCCCA | < 0.0001
15 | GGAGACCUAUCUAUACAACCUACUACGACA | 0.0627 ± 0.01
16 | GGAGACCUAUCUAUACAAGCUACUAGCUCA | 0.0812 ± 0.018
17 | GGAGAGGAUUCUAUACAACCAACUACCUCA | 0.00507 ± 0.0028
18 | GGAGACCUAUGAUAACAACCUACUACCUCC [g2:g16:cont:t1C] | 0.00493 ± 0.0021
19 | GGAGACCUUACUAUACAACGUUCUACCUCA | 0.00546 ± 0.0015
20 | GGAGACCUAUGAAUACAACCUACUACACUCA | 0.00526 ± 0.0026
21 | GGAGACCUAUCUAUACAACCUACUGACCUCA | 0.066 ± 0.012
22 | GGAGACCUAUCUAUACAACCUACUUACCUCA | 0.121 ± 0.015
23 | GGAGACCUAUGAUAUGUACCUACUGACCUCA | < 0.0001
24 | GGAGACCUAUCUAACAACCUACUACCUCA | 0.0222 ± 0.0049
